Read-out in assay [1]: solute carrier (SLC22A1), SLC22A1 (gene 6580)
Briefly: LTEA_HepaRG_SLC22A1: Life Technologies and Expression Analysis (LTEA) Assay for solute carrier (SLC22A1) using HepaRG (AID 2283524). Conditions: mRNA level, 48 h; actives raise or lower the signal. The method, boiled down:
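Transcript level of SLC22A1 quantified by qRT-PCR (normalized to three housekeeping genes) after 48 h chemical exposure of HepaRG cells, eight concentrations up to 100 µM, half-log steps, 0.5% DMSO vehicle. Gain or loss relative to DMSO fitted bidirectionally.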

Read-out in assay [2]: Pyruvate Dehydrogenase Kinase 4 (PDK4), PDK4 (gene 5166)
Nature of the assay: LTEA_HepaRG_PDK4: Life Technologies and Expression Analysis (LTEA) Assay for Pyruvate Dehydrogenase Kinase 4 (PDK4) using HepaRG (AID 2283525). The conditions noted are these: mRNA level, 48 h; actives raise or lower the signal. The method, boiled down: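 Readout is qRT-PCR of PDK4 transcript, normalized to three housekeeping genes, with bidirectional fitting against 0.5% DMSO vehicle. Differentiated HepaRG cells were treated 48 h in serum-free induction medium, duplicate wells, eight-point half-log series topping at 100 uM.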

Read-out in assay [3]: NAD(P)H dehydrogenase [quinone] 1 (NQO1), NQO1 (gene 1728)
Briefly: LTEA_HepaRG_NQO1: Life Technologies and Expression Analysis (LTEA) Assay for NAD(P)H dehydrogenase [quinone] 1 (NQO1) using HepaRG (AID 2283526). The conditions noted are these: mRNA level, 48 h; actives raise or lower the signal. The method, boiled down:
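In this assay, gene expression is read by qRT-PCR after 48 h exposure of HepaRG cells to eight concentrations (max 100 uM, half-log) in 0.5% DMSO. Each chemical runs in duplicate, and activity is scored relative to vehicle.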

Read-out in assay [4]: Nuclear factor erythroid 2-related factor 2 (Homo sapiens) (UniProt Q16236)
Nature of the assay: LTEA_HepaRG_NFE2L2: Life Technologies and Expression Analysis (LTEA) Assay for Nuclear factor erythroid 2-related factor 2 (NFE2L2) Transcription Factor using HepaRG (AID 2283527).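 Note: TaqMan qRT-PCR transcript level normalised to ACTB GAPDH and POLR2A housekeeping genes.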 The conditions noted are these: mRNA level, 48 h; actives raise or lower the signal. The procedure, abridged: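 NFE2L2 transcript level was read by qRT-PCR (housekeeping ACTB/GAPDH/POLR2A normalisation) after 48 h chemical treatment of HepaRG in serum-free induction medium. Duplicate 8-point half-log curves, top 100 uM, 0.5% DMSO vehicle; up- or down-regulation fitted against vehicle.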

Read-out in assay [5]: succinate dehydrogenase complex iron sulfur subunit B (SDHB), SDHB (gene 6390)
Briefly: LTEA_HepaRG_SDHB: Life Technologies and Expression Analysis (LTEA) Assay for succinate dehydrogenase complex iron sulfur subunit B (SDHB) using HepaRG (AID 2283528). Conditions: mRNA level, 48 h; actives raise or lower the signal. The method, boiled down:
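HepaRG cells (~100,000/well, plated 48 h) exposed in duplicate for 48 h in serum-free induction medium to 8-point half-log series from 100 uM in 0.5% DMSO; mRNA by qRT-PCR normalised to ACTB, GAPDH, POLR2A; bidirectional fit versus DMSO.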

Read-out in assay [6]: Signal transducer and activator of transcription 3 (Homo sapiens) (UniProt P40763)
Nature of the assay: LTEA_HepaRG_STAT3: Life Technologies and Expression Analysis (LTEA) Assay for Signal transducer and activator of transcription (STAT3) using HepaRG (AID 2283529). The conditions noted are these: mRNA level, 48 h; actives raise or lower the signal. The procedure, abridged:
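STAT3 transcript quantified by qRT-PCR against three housekeeping genes (ACTB, GAPDH, POLR2A), fitted both directions relative to DMSO. HepaRG cultures exposed 48 h to eight half-log concentrations, top 100 uM, 0.5% DMSO, serum-free induction medium.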

Read-out in assay [7]: solute carrier (SLCO1B1), SLCO1B1 (gene 10599)
Briefly: LTEA_HepaRG_SLCO1B1: Life Technologies and Expression Analysis (LTEA) Assay for solute carrier (SLCO1B1) using HepaRG (AID 2283530). Conditions: mRNA level, 48 h; actives raise or lower the signal. The method, boiled down: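 Differentiated human HepaRG cells, plated 48 h, switched to serum-free induction medium and exposed in duplicate for 48 h to 8 half-log concentrations (top 100 uM) in 0.5% DMSO. SLCO1B1 mRNA by TaqMan qRT-PCR, normalized to ACTB/GAPDH/POLR2A.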

Read-out in assay [8]: sulfotransferase 2A1 (SULT2A1), SULT2A1 (gene 6822)
Nature of the assay: LTEA_HepaRG_SULT2A1: Life Technologies and Expression Analysis (LTEA) Assay for sulfotransferase 2A1 (SULT2A1) using HepaRG (AID 2283531). The conditions noted are these: mRNA level, 48 h; actives raise or lower the signal. The method, boiled down:
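Differentiated human HepaRG cells in serum-free induction medium were exposed for 48 h to eight half-log concentrations (top 100 uM, 0.5% DMSO). SULT2A1 mRNA was measured by qRT-PCR, normalized to ACTB, GAPDH and POLR2A, and fitted bidirectionally against DMSO.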

Read-out in assay [9]: Transforming Growth Factor (TGFA), TGFA (gene 7039)
Briefly: LTEA_HepaRG_TGFA: Life Technologies and Expression Analysis (LTEA) Assay for Transforming Growth Factor (TGFA) using HepaRG (AID 2283532). The conditions noted are these: mRNA level, 48 h; actives raise or lower the signal. The method, boiled down: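 TGFA transcript quantified by qRT-PCR (Fluidigm arrays) against three housekeeping genes, after 48 hours chemical treatment of HepaRG cells. Top concentration 100 uM with half-log dilutions, 8 points, duplicates, 0.5% DMSO.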

Read-out in assay [10]: Transforming Growth Factor (TGFB1), TGFB1 (gene 7040)
Briefly: LTEA_HepaRG_TGFB1: Life Technologies and Expression Analysis (LTEA) Assay for Transforming Growth Factor (TGFB1) Transporter using HepaRG (AID 2283533). The conditions noted are these: mRNA level, 48 h; actives raise or lower the signal. The procedure, abridged: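 Differentiated human HepaRG cells in serum-free induction medium were exposed in duplicate for 48 h to eight concentrations (top 100 uM, half-log steps, 0.5% DMSO). TGFB1 mRNA was quantified by qRT-PCR, normalized to ACTB, GAPDH, POLR2A, and fitted bidirectionally against DMSO.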

Read-out in another assay: TIMP1, TIMP1 (gene 7076)
Nature of the assay: LTEA_HepaRG_TIMP1: Life Technologies and Expression Analysis (LTEA) Assay for TIMP1 using HepaRG (AID 2283534). Conditions: mRNA level, 48 h; actives raise or lower the signal. The method, boiled down: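 Differentiated human HepaRG cells in serum-free induction medium were exposed 48 h to chemicals (8 half-log concentrations, top 100 uM, 0.5% DMSO). TIMP1 mRNA was quantified by TaqMan qRT-PCR, normalized to ACTB/GAPDH/POLR2A; bidirectional fit versus DMSO.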

Read-out in assay [11]: Tumor necrosis factor receptor 1 (TNFRSF1A), TNFRSF1A (gene 7132)
Briefly: LTEA_HepaRG_TNFRSF1A: Life Technologies and Expression Analysis (LTEA) Assay for Tumor necrosis factor receptor 1 (TNFRSF1A) using HepaRG (AID 2283535). Conditions: mRNA level, 48 h; actives raise or lower the signal. The procedure, abridged: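 Differentiated human HepaRG cells were exposed in duplicate for 48 h in serum-free induction medium to eight concentrations (top 100 uM, half-log steps, 0.5% DMSO). TNFRSF1A mRNA was quantified by qRT-PCR, normalized to ACTB, GAPDH and POLR2A, then fitted bidirectionally against DMSO.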

Read-out in assay [12]: Thyroid Hormone Responsive (THRSP), THRSP (gene 7069)
Nature of the assay: LTEA_HepaRG_THRSP: Life Technologies and Expression Analysis (LTEA) Assay for Thyroid Hormone Responsive (THRSP) using HepaRG (AID 2283536). Conditions: mRNA level, 48 h; actives raise or lower the signal. The method, boiled down: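 THRSP transcript quantified by Fluidigm qRT-PCR against three housekeeping genes after 48 h chemical exposure of HepaRG cells in serum-free induction medium; eight-point half-log series, top 100 uM, 0.5% DMSO vehicle, duplicate wells.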

Read-out in assay [13]: Cellular tumor antigen p53 (Homo sapiens) (UniProt P04637)
Nature of the assay: LTEA_HepaRG_TP53: Life Technologies and Expression Analysis (LTEA) Assay for Tumor Protein P53 (TP53) using HepaRG (AID 2283537). Conditions: mRNA level, 48 h; actives raise or lower the signal. The method, boiled down:
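Differentiated HepaRG cells in serum-free induction medium exposed 48 h in duplicate to 8 half-log concentrations, top 100 uM, 0.5% DMSO. TP53 mRNA by TaqMan qRT-PCR (Fluidigm), normalized to ACTB, GAPDH, POLR2A; fitted bidirectionally versus DMSO.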

Read-out in assay [14]: UDP glucuronosyltransferase (UGT1A1), UGT1A1 (gene 54658)
Briefly: LTEA_HepaRG_UGT1A1: Life Technologies and Expression Analysis (LTEA) Assay for UDP glucuronosyltransferase (UGT1A1) using HepaRG (AID 2283538). Conditions: mRNA level, 48 h; actives raise or lower the signal. The method, boiled down: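 mRNA induction or loss of UGT1A1, by TaqMan qRT-PCR, in duplicate HepaRG wells after 48 h exposure to half-log dilutions topping at 100 uM; DMSO (0.5%) served as baseline.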

Read-out in assay [15]: UDP glucuronosyltransferase (UGT1A6), UGT1A6 (gene 54578)
Briefly: LTEA_HepaRG_UGT1A6: Life Technologies and Expression Analysis (LTEA) Assay for UDP glucuronosyltransferase (UGT1A6) using HepaRG (AID 2283539). The conditions noted are these: mRNA level, 48 h; actives raise or lower the signal. The procedure, abridged: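 Human HepaRG cells were dosed for 48 h in serum-free induction medium with 0.5% DMSO vehicle, eight-point half-log series from 100 uM, in duplicate. UGT1A6 mRNA was measured by qRT-PCR, normalized to ACTB, GAPDH, POLR2A, and fitted bidirectionally against DMSO.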

Read-out in assay [16]: X-box binding protein 1 (XBP1), XBP1 (gene 7494)
Nature of the assay: LTEA_HepaRG_XBP1: Life Technologies and Expression Analysis (LTEA) Assay for X-box binding protein 1 (XBP1) using HepaRG (AID 2283540). The conditions noted are these: mRNA level, 48 h; actives raise or lower the signal. The procedure, abridged:
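Differentiated human HepaRG cells in serum-free induction medium were exposed in duplicate for 48 h to eight half-log concentrations up to 100 uM in 0.5% DMSO. XBP1 mRNA was quantified by qRT-PCR, normalised to ACTB, GAPDH and POLR2A, with bidirectional fitting against DMSO.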

Assay [17] in a line: LTEA_HepaRG_LDH_cytotoxicity: Cytotoxicity Assessment in the Life Technologies and Expression Analysis (LTEA) Assay (AID 2283563; active = hit-call score of the fitted dose curve at least 0.9, where 1 is the maximum). The method, boiled down:
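Differentiated human HepaRG cells, plated 48 h beforehand, were switched to serum-free induction medium and exposed for 48 h to eight half-log concentrations (top 100 uM) in 0.5% DMSO. LDH was measured in spent medium; activity was fitted relative to DMSO vehicle.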

Assay [18] in a line: ATG_XTT_Cytotoxicity: Cytotoxicity Assessment in the Attagene TRANS-FACTORIAL HepG2 Assay (AID 2283584; active = hit-call score of the fitted dose curve at least 0.9, where 1 is the maximum). The procedure, abridged:
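HepG2 human liver cells, transiently transfected with multiple GAL4-UAS reporter units, were dosed and read at 24 h by XTT as cell number. Loss of signal was fitted relative to DMSO negative control baseline.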

Assay [19] in a line: TOX21_p53_BLA_p2_viability: Viability Assessment in the Tox21 HCT-116 p53 Agonism Beta-lactamase Assay, Phase 2 (AID 2283591; active = hit-call score of the fitted dose curve at least 0.9, where 1 is the maximum;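 note: compound exposure lasted 16 h at 37 °C; actives lower the ATP signal meaning cytotoxicity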). The procedure, abridged: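 Cytotoxicity readout: CellTiter-Glo ATP luminescence, 30 min at room temperature, after the beta-lactamase read. Cells were HCT116 exposed 16 h at 37C to compounds pin-transferred at 217-fold dilution from DMSO stocks.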

Our source for the outcome and AC50 values is PubChem BioAssay (EPA / NIEHS).

Inconclusive results are not listed. Calls of active or inactive are those of the source. Rule for the calls, unless noted: active = hit-call score of the fitted dose curve at least 0.9, where 1 is the maximum; inactive = score below 0.9.

Chain of Nuclear factor erythroid 2-related factor 2 (Homo sapiens) (Q16236 whole entry, looked up): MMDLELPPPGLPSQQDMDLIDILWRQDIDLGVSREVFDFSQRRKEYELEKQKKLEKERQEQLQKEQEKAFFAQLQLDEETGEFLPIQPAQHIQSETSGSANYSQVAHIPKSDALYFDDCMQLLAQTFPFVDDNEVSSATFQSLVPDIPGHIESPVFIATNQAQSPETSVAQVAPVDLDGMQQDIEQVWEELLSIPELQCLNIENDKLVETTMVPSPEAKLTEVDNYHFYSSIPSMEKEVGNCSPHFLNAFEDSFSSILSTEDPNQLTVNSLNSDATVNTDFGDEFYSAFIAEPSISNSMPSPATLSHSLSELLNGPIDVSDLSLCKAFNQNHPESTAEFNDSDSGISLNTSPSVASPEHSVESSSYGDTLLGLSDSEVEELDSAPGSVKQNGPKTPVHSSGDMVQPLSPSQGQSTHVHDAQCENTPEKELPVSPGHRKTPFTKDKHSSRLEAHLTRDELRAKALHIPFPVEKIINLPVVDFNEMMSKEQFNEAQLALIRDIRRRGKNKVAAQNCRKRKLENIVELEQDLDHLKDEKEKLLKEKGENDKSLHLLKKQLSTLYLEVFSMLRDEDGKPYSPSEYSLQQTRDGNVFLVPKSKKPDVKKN
Chain of Cellular tumor antigen p53 (Homo sapiens) (P04637 whole entry, looked up): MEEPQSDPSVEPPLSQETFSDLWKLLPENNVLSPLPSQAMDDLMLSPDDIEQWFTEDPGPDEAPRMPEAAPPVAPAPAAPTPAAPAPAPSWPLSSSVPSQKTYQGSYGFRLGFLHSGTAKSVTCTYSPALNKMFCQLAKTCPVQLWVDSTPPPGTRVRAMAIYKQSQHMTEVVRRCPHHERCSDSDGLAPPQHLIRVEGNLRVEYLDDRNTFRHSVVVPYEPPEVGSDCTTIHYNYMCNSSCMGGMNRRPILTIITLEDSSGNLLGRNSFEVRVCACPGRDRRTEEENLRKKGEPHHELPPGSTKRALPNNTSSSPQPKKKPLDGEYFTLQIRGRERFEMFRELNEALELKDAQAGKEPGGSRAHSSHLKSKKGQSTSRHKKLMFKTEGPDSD
Chain of Signal transducer and activator of transcription 3 (Homo sapiens) (P40763 whole entry, looked up): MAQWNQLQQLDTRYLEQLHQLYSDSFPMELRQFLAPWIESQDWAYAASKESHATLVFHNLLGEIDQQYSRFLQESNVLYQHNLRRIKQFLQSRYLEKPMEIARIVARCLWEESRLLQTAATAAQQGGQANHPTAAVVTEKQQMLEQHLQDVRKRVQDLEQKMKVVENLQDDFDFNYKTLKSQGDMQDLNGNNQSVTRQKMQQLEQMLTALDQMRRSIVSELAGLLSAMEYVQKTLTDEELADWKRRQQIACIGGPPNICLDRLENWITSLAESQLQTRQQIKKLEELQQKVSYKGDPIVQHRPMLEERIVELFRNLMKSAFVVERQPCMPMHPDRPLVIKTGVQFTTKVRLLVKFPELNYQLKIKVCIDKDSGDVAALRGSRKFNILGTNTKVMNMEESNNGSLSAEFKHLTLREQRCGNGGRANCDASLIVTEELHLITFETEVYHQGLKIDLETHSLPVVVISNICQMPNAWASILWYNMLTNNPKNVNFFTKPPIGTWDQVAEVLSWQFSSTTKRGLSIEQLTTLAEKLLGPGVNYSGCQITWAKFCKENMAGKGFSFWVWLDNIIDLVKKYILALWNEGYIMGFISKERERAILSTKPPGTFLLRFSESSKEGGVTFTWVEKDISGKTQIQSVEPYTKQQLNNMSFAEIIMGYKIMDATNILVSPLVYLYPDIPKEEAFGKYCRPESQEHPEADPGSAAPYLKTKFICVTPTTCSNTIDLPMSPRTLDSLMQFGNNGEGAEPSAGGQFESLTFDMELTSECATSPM

With `CCN(CC)CCO`, the compound was classed as inactive in assay [1], in assay [2], in assay [3], in assay [4], in assay [5] and in assay [6]. Also, the outcome is “inactive” in assay [7]; “inactive” in assay [8]; “inactive” in [9]; “inactive” in assay [10]; “inactive” in the assay with TIMP1, TIMP1 (gene 7076); “inactive” in assay [11]. Besides, the result in assay [12], in assay [13], in assay [14], in assay [15], in assay [16] and in assay [17] was inactive. Further, the call in assay [18] and in assay [19] was inactive.

Regarding `O=Cc1ccco1`, the outcome in assay [1], in assay [2], in assay [3], in [4], in assay [5] and in assay [6] was inactive. In addition, the outcome is “inactive” in [7]; “inactive” in assay [8]; “inactive” in assay [9]; “inactive” with TIMP1, TIMP1 (gene 7076); “inactive” in assay [11]; “inactive” in assay [12]. In addition, the outcome in assay [13], in assay [14], in assay [15], in [16] and in assay [19] was inactive.

Take `COC(=O)Nc1nc2ccccc2[nH]1`: the compound was classed as inactive in assay [1], in assay [2], in assay [3], in [4], in [5] and in [6]. For the same compound, the outcome in assay [7] was “inactive”; in assay [8] it was “inactive”; in assay [9] it was “inactive”; in assay [10] it was “inactive”; with TIMP1, TIMP1 (gene 7076), “inactive”; in assay [11], “inactive”. In addition, the call in [12], in assay [13], in assay [15], in assay [16] and in assay [17] was inactive. Moreover, the AC50 (usually the midpoint of the concentration-response curve, whichever way the signal moves) in [14] is 31.4 µM (active).

Consider `CCCCC(CC)COC(=O)c1ccc(C(=O)OCC(CC)CCCC)c(C(=O)OCC(CC)CCCC)c1` (configuration not stated), for which the compound was called inactive in [1], in assay [2], in assay [3], in assay [4], in assay [6] and in [7]. Besides, the outcome is “inactive” in assay [8]; “inactive” in assay [9]; “inactive” in [10]; “inactive” with TIMP1, TIMP1 (gene 7076); “inactive” in assay [11]; “inactive” in assay [12]. The result in assay [13], in [14], in assay [15], in assay [16] and in assay [17] was inactive.
